Source: PubChem BioAssay (The Scripps Research Institute Molecular Screening Center)
PAFAH2 FP inh: PAFAH2 enzyme inhibitors, primary screen, biochemical, fluorescence polarization, human | recombinant PAFAH2, FP-rhodamine activity probe | Platelet-activating factor acetylhydrolase 2, cytoplasmic (Homo sapiens), Q99487 | inhibition, % at 3.39 µM | hit rate 0.99% among 340,000;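 active = inhibition above the mean over all tested compounds plus 3 SD, cut at about 30% in these data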;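 also: inhibitors block probe labeling of enzyme so polarization drops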
PAFAH1B2 FP inh: PAFAH1B2 enzyme inhibitors, primary screen, biochemical, fluorescence polarization, human; recombinant PAFAH1B2, FP-rhodamine activity probe; hit rate 1.2% among 340,000; AID 492953, 2010; inhibition, % at 3.39 µM;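 active = inhibition above the mean of all tested compounds plus 3 SD, cut at about 24% in these data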
LYPLA1 inh: LYPLA1 inhibitors, primary screen, counter-screen for PME1 inhibitor project, biochemical, fluorescence polarization, FP-Rh probe ABPP; recombinant LYPLA1; inhibition, % at 5.9 µM; hit rate 0.16% among 320,000;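 active = inhibition above the mean of all tested compounds plus 3 SD, set per campaign, cut at about 14% in these data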;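 also: inhibitors block serine hydrolase probe labeling of LYPLA1 so polarization falls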
LYPLA2 counter: LYPLA2 inhibitors, primary screen, counter-screen for PME1 inhibitor project, biochemical, fluorescence polarization, FP-Rh probe ABPP | Acyl-protein thioesterase 2 (Homo sapiens), O95372 | recombinant LYPLA2 | inhibition, % at 5.9 µM | hit rate 0.38% among 320,000 | AID 2177, 2009;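 active = inhibition above the screen-wide mean plus 3 SD, limit set per campaign, cut at about 26% in these data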
Target sequence (O95372 whole entry, looked up): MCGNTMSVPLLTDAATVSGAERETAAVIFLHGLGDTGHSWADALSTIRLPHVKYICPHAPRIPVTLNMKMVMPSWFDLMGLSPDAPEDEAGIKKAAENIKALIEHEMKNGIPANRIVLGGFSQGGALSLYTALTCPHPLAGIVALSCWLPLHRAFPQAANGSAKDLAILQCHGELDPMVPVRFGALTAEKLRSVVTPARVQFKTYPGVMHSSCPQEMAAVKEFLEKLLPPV
PAFAH1B3 FP inh: PAFAH1B3 enzyme inhibitors, primary screen, biochemical, fluorescence polarization, human | Platelet-activating factor acetylhydrolase IB subunit alpha1 (Homo sapiens), Q15102 | recombinant PAFAH1B3, FP-rhodamine probe | inhibition, % at 3.39 µM | hit rate 0.28% among 340,000 | AID 492972, 2010;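 active = inhibition above the screen-wide average of all tested compounds plus 3 SD, cut at about 25% in these data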
Target sequence (Q15102 whole entry, looked up): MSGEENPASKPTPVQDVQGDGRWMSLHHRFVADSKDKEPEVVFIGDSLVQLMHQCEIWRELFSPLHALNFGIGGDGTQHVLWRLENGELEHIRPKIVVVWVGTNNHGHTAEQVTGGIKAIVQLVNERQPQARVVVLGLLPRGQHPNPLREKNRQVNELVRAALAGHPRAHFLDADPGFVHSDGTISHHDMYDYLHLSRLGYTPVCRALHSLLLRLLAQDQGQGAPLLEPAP
pPAFAH inh: pPAFAH enzyme inhibitors, primary screen, biochemical, fluorescence polarization, human | Platelet-activating factor acetylhydrolase (Homo sapiens), Q13093 | recombinant pPAFAH, FP-rhodamine probe fluorescence polarization | inhibition, % at 3.39 µM | hit rate 1.5% among 330,000;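 active = inhibition above the mean inhibition across the screen plus 3 SD, cut at about 25% in these data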;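 also: inhibitors block binding of the rhodamine activity-based probe so polarization drops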
PAFAH2 FP conf: PAFAH2 enzyme inhibitors, confirmation, biochemical, fluorescence polarization, human. shares compounds with PAFAH2 FP inh. recombinant PAFAH2, FP-rhodamine activity probe. inhibition, % at 3.39 µM. hit rate 65% among 2,300;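 active = mean inhibition over three repeats above a set limit taken from the earlier primary screen, cut at about 30% in these data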;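 also: inhibitor blocks binding of rhodamine activity probe so polarization falls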
A number is an active result; i = inactive; nt = no result given. Shown are actives, neighbours in structure and some others; about 2.9% of the full set was active somewhere.

SMILES	PAFAH2 FP inh	PAFAH1B2 FP inh	LYPLA1 inh	LYPLA2 counter	PAFAH1B3 FP inh	pPAFAH inh	PAFAH2 FP conf
Cc1ccc(C(=O)Nc2cccc(NC(=O)c3ccc(C)c([N+](=O)[O-])c3)n2)cc1[N+](=O)[O-]	i	i	i	i	i	i	nt
CCC(=O)NC(=S)Nc1ccc(S(=O)(=O)NC(C)=O)cc1	i	i	i	i	i	i	nt
Cc1ccccc1NC(=O)COC(=O)c1ccc2c(c1)OCCO2	58	i	nt	nt	i	nt	52
CNC(=O)COC(=O)/C=C/c1cccs1	i	i	i	i	i	i	nt
COc1ccc(CCNC(=O)COC(=O)c2ccc(N3CCCC3=O)cc2)cc1	56	i	i	i	i	i	40
CCCCNC(=O)COC(=O)c1ccc(Cl)c(S(=O)(=O)N2CCCC2)c1	44	i	i	i	i	i	i
COc1ccc(NC(=O)COC(=O)c2ccc(N3CCCC3=O)cc2)cc1	84	i	i	i	i	i	67
O=C(COC(=O)/C=C/c1ccccc1)NC(=O)NC1CCCCC1	35	i	nt	nt	i	i	i
CC(OC(=O)c1cccc(Cl)c1)C(=O)NC1CCCCC1C (stereo unspecified)	i	i	i	i	i	i	nt
Cc1ccc(C(=O)OCC(=O)NC2CCCC(C)C2C)cc1S(=O)(=O)N1CCCCC1 (stereo unspecified)	39	i	i	i	i	i	i
CCCCCCOC(=O)c1ccc(OC(=O)c2cccnc2)cc1	41	i	i	i	i	i	32
Cc1sc2nc(SCC(=O)Nc3cccc(S(N)(=O)=O)c3)[nH]c(=O)c2c1C	35	i	nt	nt	i	i	i
CC1CCCC(NC(=O)COC(=O)c2ccccc2[N+](=O)[O-])C1C (stereo unspecified)	65	i	i	i	i	i	57
Cc1ccc(N=C(NOC(=O)c2ccccc2)c2nonc2N)c(C)c1	68	i	i	i	i	i	67
CCCCC1=NN(C(=O)c2ccco2)C(O)(C(F)(F)F)C1 (stereo unspecified)	i	i	i	i	i	i	nt
CCCCn1nc2cc(C(=O)NCc3ccccc3OC)ccc2c1OCC	i	i	i	i	i	i	nt
COc1ccc(Cl)cc1C(=O)OCC(=O)NC1CCCC(C)C1C (stereo unspecified)	35	i	nt	nt	i	nt	i
COc1ccc(C2=NOC(C(=O)NCc3ccccc3)C2)cc1 (stereo unspecified)	i	i	i	i	i	i	nt
O=C(CCS(=O)(=O)c1ccccc1)N1CCN(c2ccccc2)CC1	i	i	i	i	i	i	nt
Cc1nc(C)c(C(=O)OCC(=O)NCCc2ccc(F)cc2)s1	31	i	nt	nt	i	nt	i
O=C(OCC(=O)N1CCc2ccccc2C1)c1ccc(O)cc1	47	i	nt	nt	i	i	30
CCOC(=O)C1CCCN(Cc2cc(OC)c(O)c(OC)c2)C1 (stereo unspecified)	i	i	i	i	i	i	nt
Nc1cccc2c1C(=O)c1ccc(Cl)cc1C2=O	i	i	nt	nt	i	nt	nt
Cc1cc(C)c(S(=O)(=O)Nc2ccccc2-c2ccccc2)c(C)c1	i	i	i	i	i	i	nt
COc1cccc(/C=C/C(=O)OCC(=O)Nc2ccc(Cl)c(S(=O)(=O)N(C)C)c2)c1	68	i	i	i	i	i	69
O=C(Cc1cc(=O)oc2cc(O)ccc12)N[C@@H](Cc1c[nH]c2ccccc12)C(=O)O	i	i	i	i	i	i	nt
O=C(COC(=O)C1(c2ccccc2F)CCCC1)N1CCc2ccccc21	i	i	i	i	i	i	nt
CCn1c(COc2ccc3c(c2)CCCC3)nnc1SCC(=O)Nc1ccc(C(=O)OC)cc1	i	i	i	i	i	i	nt
CN1CCN(C(=S)NC(=O)/C=C/c2cccs2)CC1	i	i	i	i	i	i	nt
CCOc1ncccc1C(=O)OCC(=O)Nc1cc(S(=O)(=O)N2CCOCC2)ccc1Cl	44	i	i	i	i	i	39
